Assay results as given in publication PMC7819943, “Rice protein-binding microarrays: a tool to detect cis-acting elements near promoter regions in rice”.
In all, about 68,000 sequences were measured (“fluorescence intensity (a.u.)”: median about 9,100, highest 2% from about 16,000 on). Many of the other results were omitted from the sample, so the highest values are more common in it than they were.

target: OsWRKY34 (Oryza sativa, UniProt Q0JBA9 1-250); assay: protein-binding microarray (RPBM); PBS, 2% BSA, 51.3 ng/ul salmon testes DNA, 50 uM zinc acetate, 200 nM TF, 25 C, 1 h; high values mean tight binding; settings: protein: recombinant; tags: N-terminal polyhistidine and DsRed monomer fusion (pET32a); label: CyDye5-dUTP incorporated in the synthesized complementary strand; 3' TTTTT single-stranded linker to array surface; dsDNA, one strand shown
Sequence (Q0JBA9 entry or part of it): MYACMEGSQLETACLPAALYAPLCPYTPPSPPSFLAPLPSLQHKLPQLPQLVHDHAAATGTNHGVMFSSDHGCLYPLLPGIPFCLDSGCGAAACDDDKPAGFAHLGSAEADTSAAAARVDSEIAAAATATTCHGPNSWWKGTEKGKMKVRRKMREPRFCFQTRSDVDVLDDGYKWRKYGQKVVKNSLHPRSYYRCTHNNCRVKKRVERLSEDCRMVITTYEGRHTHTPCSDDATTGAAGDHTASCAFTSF
Outline: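 Ni–NTA purification followed expression in E. coli BL21-CodonPlus of transcription factors fused N-terminally to a polyhistidine tag and DsRed. At 200 nM in PBS with 2% BSA, salmon testes DNA and 50 µM zinc acetate, the protein was incubated for 1 h at 25 °C with a custom Agilent array that had been primer-extended with Cy5-dUTP and blocked with 2% BSA. After washing, the array was read on an Axon 4000B scanner. The binding signal is per-feature fluorescence intensity in arbitrary units.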

Sequence	binding signal
GGTTGGCAGCGGCGGCGGAGGTGGGGAGAGGCGGGTGGTTCGGAGTCACCTAGTGCAG	13600 fluorescence intensity (a.u.)
CCCACTATCATCCGTCATCCGTGCAACGCACGGGCATTATCGGAGTCACCTAGTGCAG	9340 fluorescence intensity (a.u.)
GCATTGGTTGGTGGTTTGGTGACGGCTTCGTTGTAGGCCTCGGAGTCACCTAGTGCAG	9760 fluorescence intensity (a.u.)
CGGGCGGCGGGTGCGGACTGCGGAGGAGGCTGGCGGGGCACGGAGTCACCTAGTGCAG	8630 fluorescence intensity (a.u.)
TGACAGCGGTAGATGTGGGTGGTGGTGGGAGGGGAGGATGCGGAGTCACCTAGTGCAG	16200 fluorescence intensity (a.u.)
CATCTTTGTGGTTGTGTGGGTGTGTGTGTATATATATACCCGGAGTCACCTAGTGCAG	8180 fluorescence intensity (a.u.)
CTCCGCCTCGCGCCGTTGTCGCCGTCGCCTCGCGCCGCCACGGAGTCACCTAGTGCAG	10100 fluorescence intensity (a.u.)
CCGATTCCCTGCCGCATCTGCCCGTTGCCCTCGCGCCCGGCGGAGTCACCTAGTGCAG	8880 fluorescence intensity (a.u.)
TGATTGCCTTCTCGATTTTGTTTGTCATTGCGTCTTTGCACGGAGTCACCTAGTGCAG	8190 fluorescence intensity (a.u.)
CGTTTCAAAATATTTAACACCGTTGACTTTTTAGTACGTGCGGAGTCACCTAGTGCAG	31100 fluorescence intensity (a.u.)
CACCGCCGCAGCCCAAGCCCACCACCACCACCGCCGCCGCCGGAGTCACCTAGTGCAG	9060 fluorescence intensity (a.u.)
TTAGTACTATTAATTTGGTGGGGTTGGGTGGGTGCTGTAACGGAGTCACCTAGTGCAG	16700 fluorescence intensity (a.u.)
CTGGGTGGGGAATTGGTTTAGTGAAGGATTAGTTGCTGATCGGAGTCACCTAGTGCAG	9770 fluorescence intensity (a.u.)
CATATGTTTGACCATTCGTCTTATTCAAAAATTTTATTCACGGAGTCACCTAGTGCAG	9660 fluorescence intensity (a.u.)
ATTCTCTAAATGTTTGACGCTGTTGACTTTTTAAAACATGCGGAGTCACCTAGTGCAG	16600 fluorescence intensity (a.u.)
CCAGTGGTGGAGTGGAGTGGTGGTGGGGAGACGTGAGGAGCGGAGTCACCTAGTGCAG	8630 fluorescence intensity (a.u.)
TGCAAAGTAGTAGTTGGGGATTTAATAGTGGCTTACAATACGGAGTCACCTAGTGCAG	8620 fluorescence intensity (a.u.)
GCAAGTACTTGGTGGTATATGTTGTTTGGAATAAAAAGGTCGGAGTCACCTAGTGCAG	8320 fluorescence intensity (a.u.)
CTAAATATTTAACGCTGTTGACTTTTTAAAACATATTTGACGGAGTCACCTAGTGCAG	9280 fluorescence intensity (a.u.)
TCTTGGTTACATGGTGGTTGGTGTTTCATTCTCTTGTTTTCGGAGTCACCTAGTGCAG	10000 fluorescence intensity (a.u.)
AGGGTTTGGTTGATTTTCGGATTTGGTTTGGTTTTGACGACGGAGTCACCTAGTGCAG	13300 fluorescence intensity (a.u.)

Sequence	binding signal
AGATGTTTCCGCTGATACTTTGATACGTCGTCCTTATTTGCGGAGTCACCTAGTGCAG	10800 fluorescence intensity (a.u.)
TGGTTTGGTTACTGGTTTAGTGCTTGAATTAATGTGGCACCGGAGTCACCTAGTGCAG	18400 fluorescence intensity (a.u.)
GCAACTTTTTTTCCAAATGTTTGGCATCTGGTGTGTCATCCGGAGTCACCTAGTGCAG	8040 fluorescence intensity (a.u.)
TCTCTTCGCTCTGCCCACTTGCTAAACCATACCGGCGATACGGAGTCACCTAGTGCAG	9960 fluorescence intensity (a.u.)
TCACCCCGCCGCCGCCATCCAGGCGCCGACGACCTCCCATCGGAGTCACCTAGTGCAG	8840 fluorescence intensity (a.u.)
CGCCAACTCAACGCTGAAGCCGCTGCCTCACCATCTCGTCCGGAGTCACCTAGTGCAG	8780 fluorescence intensity (a.u.)
GCCATGTGACTAGACCGAGCTAGCTCGCTCGATCGATCTCCGGAGTCACCTAGTGCAG	8510 fluorescence intensity (a.u.)
TTTAGGGGTGTTTGGTTGAGGGGTGAGTGGGATGGGTTGGCGGAGTCACCTAGTGCAG	10300 fluorescence intensity (a.u.)
CGCCGCCCATCTTGTCCCAATTCGGCTCCTATAAATTTCCCGGAGTCACCTAGTGCAG	8750 fluorescence intensity (a.u.)
TACCGGTTAAAACGCCCAAGTCAGTGGCTCTCGTCCTCCTCGGAGTCACCTAGTGCAG	8860 fluorescence intensity (a.u.)
GAGCTCGGCGAAATCGATCTGTGGGAGGGAGGGCGGCGAGCGGAGTCACCTAGTGCAG	9110 fluorescence intensity (a.u.)
AATTTGTGTGTAATTTTTTAGGATTTGTGATGTATTTGATCGGAGTCACCTAGTGCAG	9210 fluorescence intensity (a.u.)
CGTACGCGCCCACGCCCACTCCCACGCCTTCGCGCGCGCGCGGAGTCACCTAGTGCAG	9220 fluorescence intensity (a.u.)
ACTTTGCTGCCTATTGTAGATTTGTTATAACGTAGTTACTCGGAGTCACCTAGTGCAG	10400 fluorescence intensity (a.u.)
TCCCTCCATCCCAAAATGTTATCTTTGACGTCGTTGACTTCGGAGTCACCTAGTGCAG	10900 fluorescence intensity (a.u.)
TCCGGTTCGTTATTTTTATTTTTCTCAGGGAAAAAAAATCCGGAGTCACCTAGTGCAG	8060 fluorescence intensity (a.u.)
TTCTTGATCTTTCTGGTTTCTACTGGTTGATTGTACACTTCGGAGTCACCTAGTGCAG	8500 fluorescence intensity (a.u.)
GGAGGGGCGGTGGCCGCCGGCGGCCCGCGCGGCGGGAGCGCGGAGTCACCTAGTGCAG	9240 fluorescence intensity (a.u.)
GTGGGAGTGGCGGTGTCGGGTCCGGAACGAAACGGCGGGGCGGAGTCACCTAGTGCAG	10300 fluorescence intensity (a.u.)
GAGGAGAGGCGGGGTGAGACGGGACGGGAGGGTGGCGATGCGGAGTCACCTAGTGCAG	9530 fluorescence intensity (a.u.)
GAGGAGGTGGTGGCGCGGCGTTCTTGGGGCTGGAGAGGGTCGGAGTCACCTAGTGCAG	8790 fluorescence intensity (a.u.)

Sequence	binding signal
GGATTGGGGAGTGATTCGGTTTGTTCTTGATTTTGATTTTCGGAGTCACCTAGTGCAG	15700 fluorescence intensity (a.u.)
GCGCGGCGGCGGTGGGGTGGTAGTGGTGGTGGGTGGAATGCGGAGTCACCTAGTGCAG	13500 fluorescence intensity (a.u.)
ACCGCACAGAGAGGGAGGAGGCGGGGAGGACGGTGAGGGGCGGAGTCACCTAGTGCAG	10500 fluorescence intensity (a.u.)
AGAAGGAGGAGGAGGAGGAGGAGGAGGAGGGGAGGAGAGCCGGAGTCACCTAGTGCAG	10400 fluorescence intensity (a.u.)
AATGGATATCAGGATATGAAGCTCAAAGTTATCGGTTATTCGGAGTCACCTAGTGCAG	8240 fluorescence intensity (a.u.)
CTCGTCATTGTTCCCATGTTTTTCTATTTCATTTCTAATTCGGAGTCACCTAGTGCAG	9350 fluorescence intensity (a.u.)
TTTCTTGATTAGGGTTTGAATTCATATTACTAACTTTCCTCGGAGTCACCTAGTGCAG	8450 fluorescence intensity (a.u.)
ACTGTCGTGCCACAGTGGACGTGTGCGGCAGGTGAAGCACCGGAGTCACCTAGTGCAG	49100 fluorescence intensity (a.u.)
TAATGGAAGTGGTTTACGTCGCTTCTGTCAATAAACACACCGGAGTCACCTAGTGCAG	48400 fluorescence intensity (a.u.)
GATTGGGTTGTTTGCGGGGCTAAGTTCCTAATTTTAATGACGGAGTCACCTAGTGCAG	11500 fluorescence intensity (a.u.)
TGCTCGGACCATTCCCCGCCCACCATCGCTGCACACTTTTCGGAGTCACCTAGTGCAG	17200 fluorescence intensity (a.u.)
TATAGGTCCCACGCTATCTCAGTCGCCACATCAGCTAAAACGGAGTCACCTAGTGCAG	8690 fluorescence intensity (a.u.)
CTCCGTTTTCACCCCTATGTATAGTTTATATGTAAATTGCCGGAGTCACCTAGTGCAG	8830 fluorescence intensity (a.u.)
TACCTCTCTTCTCTTCTCCAATCTCTATCTATGTCTTCTTCGGAGTCACCTAGTGCAG	8640 fluorescence intensity (a.u.)
GTTTCAAAATGTTTGACACCGTTGACTTTTTAGTACGTGTCGGAGTCACCTAGTGCAG	22500 fluorescence intensity (a.u.)
AGCGCGCGCAGCTTTGCAGGCGTGGTCGGGGTCGTTGTGCCGGAGTCACCTAGTGCAG	9700 fluorescence intensity (a.u.)
CTCTCTTCTTTTTATCTTATTCATATGTATTTATAGCTGACGGAGTCACCTAGTGCAG	10500 fluorescence intensity (a.u.)
CCGCTGTTATTCCCTTTGTTGTTTTTTCTCAAGTAAATTTCGGAGTCACCTAGTGCAG	13200 fluorescence intensity (a.u.)
GATGTACTGAACTGTTTTTTTTTTCGTTTTTAATTTCTAGCGGAGTCACCTAGTGCAG	8550 fluorescence intensity (a.u.)
CCGCCGCTTCCTCGCCACCGCCGCTGCCGCCGCCACTTCCCGGAGTCACCTAGTGCAG	19400 fluorescence intensity (a.u.)
CCTTGTTTGCTCGGTTTTTGTAAGTTGAGGGACGGGTCATCGGAGTCACCTAGTGCAG	18700 fluorescence intensity (a.u.)

Sequence	binding signal
ACTCCTCTGCATGCTTTTTTTTTCCCTTCAGTTTCAGTTGCGGAGTCACCTAGTGCAG	11200 fluorescence intensity (a.u.)
TATAGATAGATACTACCAGGGTTTCCAAACTGTTTTTTTGCGGAGTCACCTAGTGCAG	23300 fluorescence intensity (a.u.)
TTGTCTCACCACTGCTTCGCATCCTCCGCCGCCGCCTCACCGGAGTCACCTAGTGCAG	11000 fluorescence intensity (a.u.)
CTTTTGCAACTCAAGCTACTATATCTATGATGGCATCTGACGGAGTCACCTAGTGCAG	8400 fluorescence intensity (a.u.)
AGATTGCTTTTCTTACAAGGACGACGCTAACAATAACATCCGGAGTCACCTAGTGCAG	9110 fluorescence intensity (a.u.)
TTGTCATCCTCGCCACCTCATTCTTTCTTTCTTTCATCTCCGGAGTCACCTAGTGCAG	12900 fluorescence intensity (a.u.)
CACTAAACGGCCAAAATCTTCCATCGTATAGTTACGTCACCGGAGTCACCTAGTGCAG	8410 fluorescence intensity (a.u.)
GTTGGTTTTTACATTTGTTTGCTCGAGTCATATATGTCGTCGGAGTCACCTAGTGCAG	9010 fluorescence intensity (a.u.)
TCTGAGTGGTTCTCTGGGCGTTGTTGGTGCGTTCTTGATCCGGAGTCACCTAGTGCAG	8900 fluorescence intensity (a.u.)
ATCCGAGCATCTCGCCTCGCCCCGCCCCGCCCCGATCGATCGGAGTCACCTAGTGCAG	9480 fluorescence intensity (a.u.)
GCATGAGTAGGGGATGGCATTAAAACAGGTTGGTCAGGTGCGGAGTCACCTAGTGCAG	8920 fluorescence intensity (a.u.)
TATATGTAAGCTACTTTTGTCCTATACATAAATTACTTTTCGGAGTCACCTAGTGCAG	8580 fluorescence intensity (a.u.)
CCCACCTCCACCTCCGCCGGCCGGTACGTTTATCCACTGACGGAGTCACCTAGTGCAG	9030 fluorescence intensity (a.u.)
TTGTTTTCTACTCCTAATACTCTTTTGTCTGTCTCATCTGCGGAGTCACCTAGTGCAG	12400 fluorescence intensity (a.u.)
AAAATAACTTACGGGGTGGAATGTCAAACTTCAAGTGACTCGGAGTCACCTAGTGCAG	8470 fluorescence intensity (a.u.)
CTGCTGCGAGGGTGGGTGTTGCTTGTACCGGGCGGGGATGCGGAGTCACCTAGTGCAG	20300 fluorescence intensity (a.u.)
ATTTGATTTATTGTTAAATATACTTTCATGTACACATATACGGAGTCACCTAGTGCAG	8240 fluorescence intensity (a.u.)
CCACTTTAGATCCCAAATTATATATGGTCGAGTTCTTTTCCGGAGTCACCTAGTGCAG	9470 fluorescence intensity (a.u.)
AATCTTCTAACCACCGTACGTTCTCCTCGCACTATAAATACGGAGTCACCTAGTGCAG	11500 fluorescence intensity (a.u.)
TACGGGTTAGGGTTTGGGGTTGGGGTCAAGGTAGGAGGGGCGGAGTCACCTAGTGCAG	22500 fluorescence intensity (a.u.)
ATGCTCGATCACATGCTTAATTCTTAGCTTTGTCCTAGTTCGGAGTCACCTAGTGCAG	8230 fluorescence intensity (a.u.)
